Assay outcomes: PubChem BioAssay, National Center for Advancing Translational Sciences (NCATS)
Hits are enriched below; roughly 3.8% of the tested compounds scored in any of these assays.
DRV1 agonist = qHTS for Agonists of Human Resolvin D1 Receptor DRV1; Probable G-protein coupled receptor 32 (Homo sapiens), O75388; hit rate 2.5% among 48,000; activation, % at 76.9 µM; CHO-K1 GPR32 beta-arrestin PathHunter luminescence, 90 min; zero percent set by DMSO-only wells;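 active = activation of at least 60% and not above a set upper limit, about 1 call in 100 departs from these limits; inconclusive = activation of 40% to 60%, or above that upper limit; inactive = activation under 40%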
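Agonism was scored by beta-Gal fragment complementation (chemiluminescent read, 1 h detection at ambient temperature) reporting beta-arrestin binding to GPR32 in engineered CHO-K1 cells. Compound treatment lasted 90 min at 37 C, normalized to a DMSO basal control.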
OvCa metastasis = Primary qHTS assay for Inhibitors of ovarian cancer metastasis using an organotypic tumor microenvironment (TME) model; SKOV3ip1-GFP adhesion/invasion on 3D omental model, fluorescence; Potency, µM (doses to about 45.8 µM), usual class: inhibitors; hit rate 0.1% among 46,000; note: nearly all actives have a fitted effect of over 65% in size
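qHTS, 4-pt dose (0.36-46 umol/L); SKOV3ip1-GFP, 1,200 cells/well, no FBS; primary omental fibroblast/mesothelial co-culture 48 h pre-grown; 2 h RT + 16 h 37 C; PBS wash, 4% PFA; GFP count 488/509 nm.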
PTAP-TSG101 blk = qHTS Validation Assay for Inhibitors of HIV-1 Budding by Blocking the Interaction of PTAP/TSG101: Sytravon Library Screen. Tumor susceptibility gene 101 protein (Homo sapiens), Q99816. Fluorescence polarization, FITC-PTAP peptide/Tsg101, 20 min. Potency, µM (series often up to 115 µM), most hits filed as inhibitors. 44,000 tested, under 10 active
Target sequence (Q99816 whole entry, looked up): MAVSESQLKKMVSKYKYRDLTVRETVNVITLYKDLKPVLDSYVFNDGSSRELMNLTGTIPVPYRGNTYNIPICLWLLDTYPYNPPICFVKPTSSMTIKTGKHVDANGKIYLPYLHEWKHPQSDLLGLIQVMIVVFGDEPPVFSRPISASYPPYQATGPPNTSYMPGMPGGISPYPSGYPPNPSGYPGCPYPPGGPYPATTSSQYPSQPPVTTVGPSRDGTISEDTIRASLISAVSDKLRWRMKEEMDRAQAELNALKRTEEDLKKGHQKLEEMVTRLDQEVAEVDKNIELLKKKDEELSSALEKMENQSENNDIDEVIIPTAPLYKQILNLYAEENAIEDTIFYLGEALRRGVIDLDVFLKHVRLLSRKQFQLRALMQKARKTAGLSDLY
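Read-out is FITC fluorescence polarization. Compounds were added to Tsg101 binding domain (10 uM final), then FITC-PTAP peptide (50 nM final), 20 min at r.t. Total S+P intensity flags fluorescent compounds.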
NTMT1 inh = Primary qHTS for Inhibitors of N-terminal methyltransferase 1 (NTMT1): MTaseGlo Assay; hit rate 2.5% among 59,000; N-terminal Xaa-Pro-Lys N-methyltransferase 1 (Homo sapiens), Q9BV86; Potency, µM (titrated, usually from 114 µM), hits mostly inhibitors; NTMT1 MTase-Glo SAH luminescence, purified enzyme; note: nearly all actives have a fitted effect of over 65% in size
GALK inh = qHTS Assay for Inhibitors of Human Galactokinase (GALK): NCGC Sytravon Library Screen; Potency, µM (titrated, usually from 57.5 µM), usual class: inhibitors; recombinant GALK, Kinase-Glo ATP luminescence, 1 h; 44,000 tested, under 10 active; AID 1347072, 2019; P51570
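Human GALK (5 nM) was incubated with 35 uM ATP and 100 uM galactose in 20 mM HEPES pH 8.0 with MgCl2, NaCl, DTT and BSA for 1 h at room temperature. Remaining ATP was measured by Kinase-Glo Plus luminescence.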
B2AR arrestin ag = qHTS assay of beta-arrestin-biased ligands of beta2-adrenergic receptor: NCGC Sytravon Library Screen | Beta-2 adrenergic receptor (Homo sapiens), P07550 | HTLA Tango cells, beta-arrestin recruitment, luciferase luminescence, 18 h | Potency, µM (doses to about 46.1 µM), hits mostly activators | 44,000 tested, under 10 active | AID 1347077, 2019
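Ligand-induced beta-arrestin recruitment to recombinant beta2-AR is measured via a tTA-driven luciferase reporter in Tango cells after 18 hr compound exposure at 37 degrees C. Concentrations span up to 46 microM.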
DYRK1A KinaseGlo = Assay for Inhibitors of Dual-Specificity Tyrosine-(Y)-Phosphorylation Regulated Kinase 1A (Kinase-Glo assay); recombinant DYRK1A, Kinase-Glo ATP depletion luminescence; Potency, µM (highest dose often 76.9 µM), most hits filed as inhibitors; AID 2705, 2010; shares compounds with NTMT1 inh; hit rate 80% among 100
CLK4 KinaseGlo = Confirmation Assay for Inhibitors of CDC-like Kinase 4 (Kinase-Glo Assay): SAR round 2; shares compounds with NTMT1 inh; recombinant Clk4, Kinase-Glo ATP luminescence, 4.5 h; Potency, µM (series often up to 76.9 µM), usual class: inhibitors; hit rate 90% among 90; AID 493204, 2011
NNMT counter = Counterscreen qHTS for Inhibitors of N-terminal methyltransferase 1 (NTMT1): NNMT MTaseGlo assay | shares compounds with NTMT1 inh | NNMT MTase-Glo luminescence, SAH detection | Potency, µM (series often up to 57.1 µM), hits mostly inhibitors | hit rate 10% among 120
Of the large screens only hits and unclear results are named; the others gave an inactive call (follow-up assays come after a bar, where shown). Unless noted, calls come from the whole dose curve; as a rule, active = well fitted curve in the direction sought with a large enough effect; inconclusive = small, poorly fitted or top-dose-only effect, or another doubt; inactive = no such curve, though single readings can be large; an effect the other way counts as inactive or inconclusive.

CN(Cc1ncc[nH]1)c1ncnc2ccc(-c3ccc4c(c3)OCO4)cc12	NTMT1 inh inconclusive (no result: DRV1 agonist, OvCa metastasis, PTAP-TSG101 blk, GALK inh, B2AR arrestin ag) | DYRK1A KinaseGlo 0.733µM
C[C@@H](O)c1ccc(-c2ccc3ncnc(NCc4cccs4)c3c2)o1	none (no result: DRV1 agonist, OvCa metastasis, PTAP-TSG101 blk, GALK inh, B2AR arrestin ag) | CLK4 KinaseGlo 1.46µM
CO[C@@H](C(=O)N1Cc2[nH]nc(NC(=O)c3ccc(N4CCN(C)CC4)cc3)c2C1)c1ccccc1	OvCa metastasis 13µM (no result: DRV1 agonist, PTAP-TSG101 blk, GALK inh, B2AR arrestin ag)
CC[C@@H](C)Nc1cc(C(=O)NC2CC3CC[C@@H](C2)N3c2ccc(C(=O)C3CC3)cn2)c(C)cc1C(N)=O (stereo partly specified)	none (no result: DRV1 agonist, OvCa metastasis, PTAP-TSG101 blk, GALK inh, B2AR arrestin ag) | NNMT counter inactive
c1coc(-c2ccc3ncnc(NCc4cccs4)c3c2)c1	none (no result: DRV1 agonist, OvCa metastasis, PTAP-TSG101 blk, GALK inh, B2AR arrestin ag) | DYRK1A KinaseGlo 6.54µM
CCc1ccc(CNC(=O)c2c(C)oc3ncnc(N4CCOCC4)c23)cc1	none
CN1Cc2sccc2C(c2ccc(O)c(O)c2)C1 (stereo unspecified)	none (no result: OvCa metastasis, PTAP-TSG101 blk, NTMT1 inh, GALK inh, B2AR arrestin ag)
CC(C)c1ccc(NC(=O)CSC2=Nc3ccccc3C3=NC(CC(=O)NCCc4ccccc4)C(=O)N23)cc1 (stereo unspecified)	none
O=Cc1ccc(-c2ccc3ncnc(NCc4cccs4)c3c2)o1	NTMT1 inh inconclusive (no result: DRV1 agonist, OvCa metastasis, PTAP-TSG101 blk, GALK inh, B2AR arrestin ag) | CLK4 KinaseGlo 26µM
O=C(CCS(=O)(=O)c1nc(-c2cccs2)cc(C(F)(F)F)n1)Nc1ccc(Br)cc1	OvCa metastasis 3.16µM, B2AR arrestin ag inconclusive
C=C[C@]1(C)C[C@@H](OC(=O)CSC2C[C@H]3CC[C@@H](C2)N3C)[C@]2(C)[C@H](C)CC[C@]3(CCC(=O)[C@H]32)[C@@H](C)[C@@H]1O (stereo partly specified)	none (no result: DRV1 agonist, OvCa metastasis, PTAP-TSG101 blk, GALK inh, B2AR arrestin ag)
CCC(C)Nc1sc(S(=O)(=O)CC)nc1S(=O)(=O)c1ccc(C)cc1 (stereo unspecified)	none
O=c1[nH]c(=O)n(C2CCCCC2)c(O)c1C1=Nc2ccccc2SC(c2ccc(Cl)cc2)C1 (stereo unspecified)	none
FC1(F)Oc2ccc(-c3ccc4ncnc(NCc5cccs5)c4c3)cc2O1	none (no result: DRV1 agonist, OvCa metastasis, PTAP-TSG101 blk, GALK inh, B2AR arrestin ag) | DYRK1A KinaseGlo inconclusive
CCCCn1c(=N)n(CCOc2ccccc2OC)c2ccccc21	DRV1 agonist 64.5, OvCa metastasis inconclusive
Cc1ccccc1-c1nn2c(=O)cc(CN3CCN(C(=O)c4ccc(C(C)(C)C)cc4)CC3)nc2s1	none
Cc1ccc2occ(CC(=O)Nc3nnc(C(C)C)s3)c2c1	none
